Measured values reported in PubChem BioAssay (NCI).
This is part of a sample that, as a whole, favours compounds with a hit. Of some 83,000 tested, about 20% had one in any assay.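 For each line, cells grew in 96-well plates with the test compound present at a single concentration for 48 hours.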 Values without a mark were called inactive. Activity calls are given as the source filed them. Rule for the calls: active = growth percent below 10; inactive = the rest.

Tested on: MDA-MB-468 breast
Experiment: NCI-60 one-dose screen, 48 h (100 = growth as untreated, 0 = no growth, -100 = all killed)
Conditions: 10 µM unless noted

SMILES	growth
Cc1nc(C)c(C)nc1C	106%
COc1ccccc1/C=C(/C(=O)c1ccccc1)c1ccccc1	101%
COc1ccc(/C=C/c2nc(Nc3ccc(S(=O)(=O)NC(C)=O)cc3)c3ccccc3n2)cc1	53.2%
CCOC(=O)/C(=C\c1ccccc1Cl)P(=O)(OCC)OCC	43.5%
CCN(CC)c1ccc(/C=C\C(=O)c2ccc(NC(C)=O)cc2)cc1	10.7%
CC(C)Cc1ccc(C(C)C(=O)NCc2ccc(Cn3c(=O)sn(-c4ccc(Cl)cc4)c3=O)cc2)cc1 (stereo not given)	54.4%
O=c1nc(N2CCOCC2)oc2c(-c3cccc4ccccc34)cccc12	76.5%
CC(C)COC(=O)NC(C)(C)C	96.5%
CN(C)c1ncc(-c2ccc(C(F)(F)F)cc2)c(NC2CCCCCC2)n1	29.5%
Cn1cc(-c2ccc3occ(-c4cccc(-c5ccncc5)c4)c3n2)cn1	4.07% (active)
COC(=O)/C=C1/SC(N2N=C(c3cccs3)CC2c2ccc(F)cc2)=NC1=O (stereo not given)	36.7%
CCCCCCCCCCCCCCCc1cc(O)ccc1[N+](=O)[O-]	111%
Cc1cc(C)c(S(=O)(=O)N2CCN(c3cc4c(cc3F)c(=O)c(C(=O)O)cn4C3CC3)CC2)c(C)c1	65.1%
Cc1ccc(C(=O)NN)cc1	106%
COc1cc(/C=N/Nc2ccnc3cc(Cl)ccc23)cc(OC)c1O	-72.1% (active)
COc1cccc(-c2nn(-c3ccccc3)cc2-c2ccnc(NCCNC(=O)Nc3ccccc3)c2)c1	49.7%
CC(C)N1C(=O)/C(=C2\SC(=S)N(C(C)C)C2=O)SC1=S	97.1%
Cn1c(COC(=O)NCCc2ccccn2)nc2c(N3CCOCC3)nc(Cl)nc21	-51.1% (active)
CC(C)(C)CC1(C)NC(=O)NC1=O (stereo not given)	96.1%
COc1ccc(/C(C)=C(\c2ccc(Cl)cc2)c2ccc(OCCN3CCCCCC3)cc2)cc1	16.1%

SMILES	growth
COc1ccc(C(=O)c2c(N)c(C#N)cn2-c2ccc(Cl)cc2Cl)cc1	89.5%
COCc1cnccc1NC1CCCCCC1	102%
O=S(=O)(NCCNc1nccc(-c2c(-c3cccc(O)c3)nc3occn23)n1)c1ccc(C(F)(F)F)cc1	89%
COc1ccc(/C=C2\Cc3c(Br)cccc3C2=O)c(OC)c1	49.6%
CCCCCC(=O)Oc1ccc(/C(=C(\C)c2ccccc2)c2ccc(OCCN(CC)CC)cc2)cc1	61.5%
O=[N+]([O-])c1cccc(/C=C/c2ccccn2)c1	48.1%
NS(=O)(=O)c1ccc(-n2cc(CC=O)nn2)cc1	102%
NC(CCCC(N)C(=O)c1ccccc1)C(=O)O (stereo not given)	113%
O=[N+]([O-])c1ccc(N=Nc2ccc(O)c3ccccc23)cc1	26.7%
CN(C)c1ccc(-c2cc(-c3c[nH]c4ccccc34)nc(N)c2C#N)cc1	39.7%
O=C(CN1C(=O)NC2NC(=O)NC21)N/N=C/c1ccccc1[N+](=O)[O-] (stereo not given)	98.5%
COc1cc(/C=C/C(=O)c2cc(OC)c(OC)c(OC)c2)ccc1Oc1nc(NCCO)nc(N2CCOCC2)n1	-20.8% (active)
O[C@H]1CO[C@H]2[C@@H]1OC[C@@H]2Oc1ccc(Nc2nc(Nc3ccc(F)c(Cl)c3)ncc2F)cc1Cl	97.6%
Cc1[nH]nc2c1C(c1cnn(C)c1)C(C#N)=C(N)O2 (stereo not given)	92.4%
CCCCC(CC)COC(C)=O (stereo not given)	106%
c1ccc2c(c1)oc1cc3sccc3nc12	102%
Brc1ccc(SCN(CSc2ccc(Br)cc2)Cc2ccccc2)cc1	98.3%
c1cc(OCCN2CCCC2)ccc1CNc1ccc2nc(CCC3CCCCC3)[nH]c2c1	43.6%
COc1cc([C@H](C)c2ccc3ccccc3c2)cc(OC)c1OC	47.3%
CC(C)(C)N1CCC1C(N)=O (stereo not given)	108%
